Results: PubChem BioAssay (NCI)
Compounds without any hit were thinned out: in the full panel of roughly 83,000, 20% have a hit.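 Step 1: grow cells in 96-well plates. Step 2: add test compound at a single concentration. Step 3: incubate 48 h. Step 4: record percent growth.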 Values without a mark were called inactive. Activity calls are given as the source filed them. How the source made its calls: active means growth percent below 10; inactive means the rest.

system: HL-60(TB) leukemia; assay: NCI-60 one-dose screen, 48 h (100 = growth as untreated, 0 = no growth, -100 = all killed); conditions: 10 µM unless noted

Row | SMILES | growth
1 | CC(=O)Oc1ccccc1C(=O)Oc1ccc(C(=O)/C=C/c2ccncc2)cc1 | 3.04% (active)
2 | Cn1cc(-c2cc(N)n3nc(-c4c[nH]c5ccccc45)cc3n2)c2cc(Br)cnc21 | -66.7% (active)
3 | COc1ccc(-c2nnc3c(/C=C/c4ccc(Br)cc4)nc4ccccc4n23)cc1 | 3.92% (active)
4 | Cc1noc2c(Cc3ccc([N+](=O)[O-])cc3)nn(CC(=O)N/N=C/c3ccc(Br)cc3)c(=O)c12 | 95.4%
5 | CCCCCCCCc1ccc(C(=O)Nc2ccc(C)cc2C(=O)O)cc1C | 102%
6 | COc1ccc(/C=C2\C(=N)N=C(SCc3nc4ccccc4[nH]3)NC2=O)cc1 | 103%
7 | CC1(C)[C@@H](NCO)CC[C@]2(C)[C@H]3C(=O)C=C4[C@@H]5C[C@](C)(CO)CC[C@]5(C)CC[C@@]4(C)[C@]3(C)CC[C@@H]12 | 58.2%
8 | CC(C)CSc1nc(NCCc2c[nH]c3ccccc23)c(C#N)c(-c2ccccc2)n1 | 60.7%
9 | OCc1[nH]nc2cc(Nc3ncc4ccc(Br)c(OC5CCC(O)CC5)c4n3)ccc12 (stereo not given) | -40.1% (active)
10 | CC(=O)OC[C@@]1(C)C2CC[C@]3(C)C(CC=C4C5CC(C)(C)CC[C@]5(C(=O)Nc5cccc(C)c5)CC[C@]43C)[C@@]2(C)C[C@@H](OC(C)=O)[C@@H]1OC(C)=O (stereo not given in full) | 29.4%
11 | CCCCCCCCc1ccc(C(=O)Nc2ccc(C)cc2C(=O)O)cc1 | 92.2%
12 | Fc1cccc(CNc2nc(SCCN3CCOCC3)nc3c2cnn3CC(Cl)c2ccc(Br)cc2)c1 (stereo not given) | -23.6% (active)
13 | CC1(C)CC(=O)C2=C(C1)N(Cc1ccc(C(=O)O)cc1)C1=C(C(=O)CC(C)(C)C1)C2c1ccc(Cl)cc1 | 107%
14 | C=C1CC[C@@H]2[C@]3(C)COC(c4cn[nH]c4-c4cccc(Cl)c4)O[C@@H]3CC[C@@]2(C)[C@@H]1C/C=C1/C(=O)OCC1O (stereo not given in full) | -15.1% (active)
15 | CCCCCCCCCc1ccc(C(=O)Nc2cc(C)ccc2C(=O)OC)cc1 | 97.1%
16 | Cn1cc(-c2cc(N)n3nc(-c4c[nH]c5ccccc45)cc3n2)c2cc(Br)ccc21 | -18.3% (active)
17 | CCOC(=O)C(Cc1ccccc1)N1C(=O)/C(=C/N2N=C(c3ccc(OC)cc3)CC2c2ccc3ccccc3c2)SC1=S (stereo not given) | -18.4% (active)
18 | NC1=NC(c2ccccc2Cl)N=C(Nc2nn[nH]n2)N1 (stereo not given) | 110%
19 | Cn1cc(-c2cc(N)n3nc(-c4cn(C)c5ccccc45)cc3n2)c2cc(Cl)ccc21 | -26% (active)
20 | COc1ccc(-c2cc(C(=O)N=Nc3c(O)[nH]c4ccc(Br)cc34)c3ccccc3n2)cc1 | 21.1%

Row | SMILES | growth
21 | Cc1cccc(-c2ccccc2Oc2ccc3nnc(Cl)n3n2)c1 | 108%
22 | Cc1ccc(C(=O)N/C(=C2/OCCN2C)[P+](c2ccccc2)(c2ccccc2)c2ccccc2)cc1 | 38.8%
23 | COc1ccccc1NC(=O)N/N=C/c1c[nH]c2ccccc12 | 5.87% (active)
24 | OCNc1ccc(-n2cnc3cc(-c4ccc(O)cc4)ccc32)cc1C(F)(F)F | -2.45% (active)
25 | COc1cc(C2CC(c3ccc(S(=O)(=O)NCCNc4nc(N(C)C)nc(N5CCOCC5)n4)cc3)=Nc3c(N)nc(N)nc3N2)cc(OC)c1OC (stereo not given) | 93.6%
26 | O=C(O)CCN1C(=O)/C(=C/C=C/c2ccc([N+](=O)[O-])o2)SC1=S | -11% (active)
27 | Cc1ccc(N=Nc2c(N)nn3c(-c4cc5cc(Br)ccc5oc4=O)ccnc23)cc1 | 83.2%
28 | COc1ccc(NC(=O)Nc2ccc(OCc3ccc(F)cc3)cc2)cc1 | 83.1%
29 | Nc1nn2c(-c3cc4cc(Br)ccc4oc3=O)ccnc2c1N=Nc1ccc(S(N)(=O)=O)cc1 | 104%
30 | OC1CCC(Cn2c(C(F)(F)F)cc3c(Cl)ncnc32)CC1 (stereo not given) | -37.5% (active)
31 | COc1cc2c3c(n(CCCNCCO)c(=O)c2cc1OC)-c1nc2c(cc1C3=O)OCO2 | 38.3%
32 | O=C(Nc1ccc(-c2ccc3c(c2)NC(=O)/C3=C\c2ccc[nH]2)cc1)Nc1ccc(Cl)c(Cl)c1 | 51.8%
33 | CCCn1c(=O)c2[nH]c(-c3ccc(OCc4nc5ccc(F)cc5[nH]4)cc3)nc2n(CCC)c1=O | 38.2%
34 | N/N=C(\N)c1c(N)nc(=S)[nH]c1-c1ccc(Cl)cc1Cl | 89.1%
35 | O=C1CCC(N2Cc3cc(NC(=O)COc4ccccc4)ccc3C2=O)C(=O)N1 (stereo not given) | 6.3% (active)
36 | Oc1ccc(/C=C2\CCCc3cc4ccc(O)cc4[o+]c32)c(O)c1 | 33.4%
37 | O=C1Nc2cc(Cl)ccc2/C1=C/c1ccc(OCc2ccc(Br)cc2F)cc1 | 81.5%
38 | Cn1cc(/C=N/Nc2cccc(Cl)n2)c2ccccc21 | 56.6%
39 | N#Cc1ccc(C(=O)CSc2nc3c(c(Nc4ccc(S(N)(=O)=O)cc4)n2)CCC3)cc1 | 101%
40 | Cc1ccc(/C=C/C(=O)c2ccc(S(=O)(=O)NCCNc3nc(Nc4ccc(F)cc4)nc(N(C)C)n3)cc2)cc1 | 13.5%
